Test results: PubChem BioAssay (Tox21)
Results filed as inconclusive are left out. Active and inactive are the calls of the source. Unless noted, calls come from the whole dose curve; as a rule, active = well fitted curve in the direction sought with a large enough effect in the repeat runs; inconclusive = weak or mixed curves; inactive = no such curve, though single readings can be large; an effect the other way counts as inactive or inconclusive.

Legend:
[1] = target: Acetylcholinesterase (Homo sapiens) (UniProt P22303); assay: Acetylcholinesterase (AChE) small molecule antagonists: enzyme-based qHTS assay (AID 1347397; calls by dose curve; note: nearly all actives have a fitted effect of over 55% in size); conditions: Potency: AChE enzyme activity inhibition
Method in brief: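 First, recombinant human AChE (50 mU/mL as dispensed) received test compound or DMSO. Second, plates stood 30 min at room temperature. Third, DTNB and acetylthiocholine were added, followed by 10 min at room temperature and colorimetric detection.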

[2] = target: Acetylcholinesterase (Homo sapiens) (UniProt P22303); assay: Acetylcholinesterase (AChE) small molecule antagonists: fluorescence cell-based qHTS assay (AID 1347398; calls by dose curve; note: nearly all actives have a fitted effect of over 50% in size); conditions: Potency: AChE activity
Method in brief: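 Homogeneous quantitative HTS format. SH-SY5Y cells seeded at 2,000 per well settle overnight at 37 C. Compound pretreatment runs 30 min (37 C, 5% CO2); substrate/probe mix then reacts 40 min at RT before reading 490/520 nm.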

[3] = target: Acetylcholinesterase (Homo sapiens) (UniProt P22303); assay: Acetylcholinesterase (AChE) small molecule antagonists: enzyme-based qHTS assay with human liver microsomes (AID 1347399; calls by dose curve; note: nearly all actives have a fitted effect of over 60% in size); conditions: Potency: qHTS inhibition
Method in brief: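 Recombinant human AChE (50 mU/mL in the enzyme mix) and human liver microsomes (0.25 mg/mL final) were preincubated with compound and NADPH (0.25 mg/mL final) for 30 min at 37 C. Acetylthiocholine/DTNB was then added; thiocholine was read colorimetrically after 10 min at room temperature.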

[4] = target: Cytochrome P450 2D6 (Homo sapiens) (UniProt P10635); assay: Cytochrome P450 Family 2 Subfamily D Member 6 (CYP2D6) small molecule antagonists: luciferase reporter qHTS assay (AID 1671196); note: nearly all actives have a fitted effect of over 50% in size
Method in brief: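 Room-temperature luminescent CYP2D6 activity assay: compound preincubated 10 min with enzyme–substrate mix, NADPH-initiated reaction 1 h, detection reagent 20 min before reading.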

[5] = target: Cytochrome P450 2C9 (Homo sapiens) (UniProt P11712); assay: Cytochrome P450 Family 2 Subfamily C Member 9 (CYP2C9) small molecule antagonists: luciferase reporter qHTS assay (AID 1671198); note: nearly all actives have a fitted effect of over 50% in size
Method in brief: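 Enzyme-substrate mix preincubated with compound 10 min at room temperature; reaction started with NADPH regeneration solution, 1 h 37C. Luminescent luciferin product read after 20 min detection reagent.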

[6] = target: Voltage-gated inwardly rectifying potassium channel KCNH2 (Homo sapiens) (UniProt Q12809); assay: Human Ether-a-go-go-Related Gene (hERG) channel small molecule antagonists: fluorescence cell-based qHTS assay (AID 1671200); note: nearly all actives have a fitted effect of over 50% in size
Method in brief: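 hERG-U2OS cells plated overnight at 37 C, loaded with FluxOR II dye 1 h at RT in dark; after 10 min, thallium stimulus added. Fluorescence (480/540 nm) read kinetically for 2 min at 1 s intervals.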

[7] = target: Cytochrome P450 3A4 (Homo sapiens) (UniProt P08684); assay: Cytochrome P450 Family 3 Subfamily A Member 4 (CYP3A4) small molecule antagonists: luciferase reporter qHTS assay (AID 1671201); note: nearly all actives have a fitted effect of over 50% in size
Method in brief: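 P450-Glo CYP3A4 luminescent assay: compounds preincubated 10 min at room temperature with enzyme and proluciferin substrate, NADPH regeneration added, 1 h room-temperature reaction, stopped with luciferin detection reagent; luminescence read after 20 min. Ketoconazole positive control.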

[8] = target: Cytochrome P450 2C19 (Homo sapiens) (UniProt P33261); assay: Cytochrome P450 Family 2 Subfamily C Member 19 (CYP2C19) small molecule antagonists: luciferase reporter qHTS assay (AID 1671197); note: nearly all actives have a fitted effect of over 65% in size
Method in brief: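 Luminescent readout of CYP2C19 activity: luciferin product detected 20 min after adding detection reagent. Before that, compound and enzyme-substrate mix preincubated 10 min at room temperature; NADPH-regenerating system started a 1 h, 37C reaction. Ketoconazole as positive control.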

[9] = target: Cytochrome P450 1A2 (Homo sapiens) (UniProt P05177); assay: Cytochrome P450 Family 1 Subfamily A Member 2 (CYP1A2) small molecule antagonists: luciferase reporter qHTS assay (AID 1671199); note: nearly all actives have a fitted effect of over 50% in size
Method in brief: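 Room-temperature CYP1A2 reaction with proluciferin substrate: compounds added from DMSO, 10 min preincubation, NADPH regeneration for 1 h. Luciferin detection reagent then added; luminescence recorded as RLU.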

Measured: Potency
Potency is the fitted concentration of half-maximal effect.

Chain of Acetylcholinesterase (Homo sapiens) (P22303 whole entry, looked up): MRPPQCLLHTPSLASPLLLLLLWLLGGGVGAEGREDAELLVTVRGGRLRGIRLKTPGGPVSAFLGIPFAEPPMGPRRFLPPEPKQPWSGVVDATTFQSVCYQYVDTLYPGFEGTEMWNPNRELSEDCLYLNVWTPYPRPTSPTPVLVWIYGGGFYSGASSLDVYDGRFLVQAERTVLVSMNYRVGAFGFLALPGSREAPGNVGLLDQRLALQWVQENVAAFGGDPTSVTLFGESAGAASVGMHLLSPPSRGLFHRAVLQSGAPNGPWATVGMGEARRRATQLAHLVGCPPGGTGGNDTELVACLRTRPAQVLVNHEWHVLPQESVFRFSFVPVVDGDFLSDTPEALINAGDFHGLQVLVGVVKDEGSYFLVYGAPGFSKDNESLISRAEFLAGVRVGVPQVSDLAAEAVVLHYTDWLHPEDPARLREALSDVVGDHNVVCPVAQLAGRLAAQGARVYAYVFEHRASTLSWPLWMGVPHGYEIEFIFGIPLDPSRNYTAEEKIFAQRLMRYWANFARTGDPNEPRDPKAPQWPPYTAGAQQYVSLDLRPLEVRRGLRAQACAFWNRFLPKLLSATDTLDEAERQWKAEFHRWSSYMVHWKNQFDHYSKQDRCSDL
Chain of Cytochrome P450 2C19 (Homo sapiens) (P33261 whole entry, looked up): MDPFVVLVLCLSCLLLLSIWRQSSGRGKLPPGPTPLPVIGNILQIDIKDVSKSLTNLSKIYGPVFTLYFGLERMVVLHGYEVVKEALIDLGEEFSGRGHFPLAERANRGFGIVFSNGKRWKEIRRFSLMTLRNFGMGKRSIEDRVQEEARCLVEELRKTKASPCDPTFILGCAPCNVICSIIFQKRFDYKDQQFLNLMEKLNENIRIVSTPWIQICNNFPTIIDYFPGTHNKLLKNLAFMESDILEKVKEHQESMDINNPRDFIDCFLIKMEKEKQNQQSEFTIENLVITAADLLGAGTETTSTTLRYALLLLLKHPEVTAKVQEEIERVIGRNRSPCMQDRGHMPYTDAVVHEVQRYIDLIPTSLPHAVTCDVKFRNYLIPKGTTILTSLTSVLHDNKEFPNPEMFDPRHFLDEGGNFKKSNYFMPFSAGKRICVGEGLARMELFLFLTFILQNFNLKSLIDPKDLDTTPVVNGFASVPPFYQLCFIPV
Chain of Cytochrome P450 3A4 (Homo sapiens) (P08684 whole entry, looked up): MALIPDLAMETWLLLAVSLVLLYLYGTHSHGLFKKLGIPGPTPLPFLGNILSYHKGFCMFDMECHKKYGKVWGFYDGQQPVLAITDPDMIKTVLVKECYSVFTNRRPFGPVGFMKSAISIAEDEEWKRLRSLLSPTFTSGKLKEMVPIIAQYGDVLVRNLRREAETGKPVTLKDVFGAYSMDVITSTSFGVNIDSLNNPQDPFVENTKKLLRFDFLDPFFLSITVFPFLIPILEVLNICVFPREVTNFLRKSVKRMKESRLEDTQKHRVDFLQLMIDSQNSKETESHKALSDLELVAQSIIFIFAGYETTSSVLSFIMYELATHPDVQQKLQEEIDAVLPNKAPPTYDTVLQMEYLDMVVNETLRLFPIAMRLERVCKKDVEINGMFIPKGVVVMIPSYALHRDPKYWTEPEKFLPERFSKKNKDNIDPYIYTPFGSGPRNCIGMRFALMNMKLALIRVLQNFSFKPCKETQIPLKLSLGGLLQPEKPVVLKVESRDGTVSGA
Chain of Cytochrome P450 1A2 (Homo sapiens) (P05177 whole entry, looked up): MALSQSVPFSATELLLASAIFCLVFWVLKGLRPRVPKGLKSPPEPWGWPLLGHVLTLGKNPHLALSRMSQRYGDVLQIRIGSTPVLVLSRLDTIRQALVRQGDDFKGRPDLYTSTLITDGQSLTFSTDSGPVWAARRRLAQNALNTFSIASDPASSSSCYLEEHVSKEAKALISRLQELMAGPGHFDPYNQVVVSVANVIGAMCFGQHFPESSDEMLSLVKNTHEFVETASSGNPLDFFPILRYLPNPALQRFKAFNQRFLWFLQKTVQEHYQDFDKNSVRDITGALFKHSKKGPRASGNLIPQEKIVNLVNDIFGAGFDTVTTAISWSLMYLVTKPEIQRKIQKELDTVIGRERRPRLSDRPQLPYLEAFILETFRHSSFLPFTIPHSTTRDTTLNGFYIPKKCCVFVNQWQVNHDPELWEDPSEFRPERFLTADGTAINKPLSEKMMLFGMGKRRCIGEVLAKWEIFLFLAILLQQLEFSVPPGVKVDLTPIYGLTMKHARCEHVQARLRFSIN
Chain of Cytochrome P450 2D6 (Homo sapiens) (P10635 whole entry, looked up): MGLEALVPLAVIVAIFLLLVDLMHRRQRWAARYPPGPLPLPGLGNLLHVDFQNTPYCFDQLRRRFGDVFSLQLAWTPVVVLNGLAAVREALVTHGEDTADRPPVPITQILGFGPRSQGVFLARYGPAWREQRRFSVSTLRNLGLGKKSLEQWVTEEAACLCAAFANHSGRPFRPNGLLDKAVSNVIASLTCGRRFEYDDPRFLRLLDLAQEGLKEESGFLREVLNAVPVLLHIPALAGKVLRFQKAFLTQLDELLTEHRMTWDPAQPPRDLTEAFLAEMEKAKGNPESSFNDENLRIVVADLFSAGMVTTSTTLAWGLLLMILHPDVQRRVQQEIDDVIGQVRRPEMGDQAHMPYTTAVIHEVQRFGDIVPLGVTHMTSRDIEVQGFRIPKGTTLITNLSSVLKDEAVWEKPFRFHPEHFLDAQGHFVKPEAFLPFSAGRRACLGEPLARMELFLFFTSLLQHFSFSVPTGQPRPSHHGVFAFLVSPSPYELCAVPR
Chain of Voltage-gated inwardly rectifying potassium channel KCNH2 (Homo sapiens) (Q12809 whole entry, looked up): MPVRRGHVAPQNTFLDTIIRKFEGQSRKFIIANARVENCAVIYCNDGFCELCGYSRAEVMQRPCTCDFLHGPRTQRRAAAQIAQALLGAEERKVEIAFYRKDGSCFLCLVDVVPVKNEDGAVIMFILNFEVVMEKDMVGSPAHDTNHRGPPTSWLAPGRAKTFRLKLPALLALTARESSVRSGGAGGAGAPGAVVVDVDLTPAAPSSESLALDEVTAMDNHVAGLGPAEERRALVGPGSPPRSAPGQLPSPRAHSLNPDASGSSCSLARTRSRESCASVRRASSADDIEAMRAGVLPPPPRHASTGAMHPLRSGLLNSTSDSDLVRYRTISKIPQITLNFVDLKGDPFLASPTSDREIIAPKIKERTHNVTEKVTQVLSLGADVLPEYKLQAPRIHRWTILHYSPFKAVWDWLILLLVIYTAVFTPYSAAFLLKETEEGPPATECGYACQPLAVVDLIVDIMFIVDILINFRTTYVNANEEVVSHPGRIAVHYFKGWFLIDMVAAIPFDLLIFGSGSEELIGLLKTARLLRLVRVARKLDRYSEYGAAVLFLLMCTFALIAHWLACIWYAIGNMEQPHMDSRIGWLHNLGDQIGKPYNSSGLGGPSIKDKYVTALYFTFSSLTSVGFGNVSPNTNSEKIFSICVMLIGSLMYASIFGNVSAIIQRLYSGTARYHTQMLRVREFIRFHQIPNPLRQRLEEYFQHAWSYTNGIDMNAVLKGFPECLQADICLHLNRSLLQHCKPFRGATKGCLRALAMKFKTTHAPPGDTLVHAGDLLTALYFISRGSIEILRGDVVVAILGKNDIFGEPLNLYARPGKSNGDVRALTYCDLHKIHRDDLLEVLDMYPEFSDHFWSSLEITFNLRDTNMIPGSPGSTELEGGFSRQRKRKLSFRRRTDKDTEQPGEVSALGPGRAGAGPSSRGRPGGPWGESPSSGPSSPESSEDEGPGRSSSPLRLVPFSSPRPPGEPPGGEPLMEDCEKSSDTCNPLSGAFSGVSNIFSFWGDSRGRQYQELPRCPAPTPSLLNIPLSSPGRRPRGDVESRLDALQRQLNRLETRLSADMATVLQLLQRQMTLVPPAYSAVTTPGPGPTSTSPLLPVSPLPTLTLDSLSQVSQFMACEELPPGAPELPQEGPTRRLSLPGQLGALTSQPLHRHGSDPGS
Chain of Cytochrome P450 2C9 (Homo sapiens) (P11712 whole entry, looked up): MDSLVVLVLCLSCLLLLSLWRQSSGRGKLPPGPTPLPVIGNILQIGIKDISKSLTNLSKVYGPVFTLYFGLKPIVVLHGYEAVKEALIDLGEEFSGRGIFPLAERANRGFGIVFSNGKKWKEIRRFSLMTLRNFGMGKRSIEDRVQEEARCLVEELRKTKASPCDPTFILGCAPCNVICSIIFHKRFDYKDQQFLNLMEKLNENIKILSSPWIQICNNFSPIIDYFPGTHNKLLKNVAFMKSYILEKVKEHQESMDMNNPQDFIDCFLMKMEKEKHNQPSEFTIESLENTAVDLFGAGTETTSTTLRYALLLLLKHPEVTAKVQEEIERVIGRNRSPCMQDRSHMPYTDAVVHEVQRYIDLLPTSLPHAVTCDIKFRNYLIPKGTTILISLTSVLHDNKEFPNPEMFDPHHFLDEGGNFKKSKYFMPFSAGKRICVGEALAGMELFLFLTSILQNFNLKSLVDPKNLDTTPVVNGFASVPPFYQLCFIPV

NC(=S)C(N)=S
active: [4] 71 µM | [5] 79.6 µM
inactive: [1] | [2] | [3] | [6]

CC(C)[N+](=O)[O-]
not listed: [8] | [9]
inactive: all other assays above

Cc1ncc(CNC(=O)N(CCCl)N=O)c(N)n1
not listed: [5] | [8] | [9]
inactive: all other assays above

CC(C=O)Cc1ccc2c(c1)OCO2 (configuration not stated)
active: [8] 20 µM | [5] 15.9 µM | [9] 6.33 µM
inactive: [1] | [2] | [3] | [6]

COC(=O)COc1ccc(Cl)cc1Cl
active: [9] 12.6 µM
not listed: [8]
inactive: all other assays above

CC(C)CP(=S)(S)CC(C)C
active: [8] 56.4 µM | [5] 31.7 µM | [7] 35.6 µM
not listed: [4]
inactive: all other assays above

O=[N+]([O-])c1ccc(CBr)cc1
not listed: [7] | [8] | [9]
inactive: all other assays above

CCOC(=O)N(C)C(=O)CSP(=S)(OCC)OCC
active: [8] 0.126 µM | [5] 0.71 µM | [9] 3.17 µM
inactive: [1] | [2] | [3] | [6]

C=C(C)[C@@H]1CC=C(C=O)CC1
active: [8] 63.3 µM | [5] 71 µM
not listed: [4] | [7]
inactive: all other assays above

COc1cc2c(cc1OC)[C@@]13CCN4CC5=CCO[C@H]6CC(=O)N2[C@H]1[C@H]6[C@H]5C[C@H]43
not listed: [4] | [6] | [7]
inactive: all other assays above

C(CCOCC1CO1)COCC1CO1 (configuration not stated)
not listed: [8]
inactive: all other assays above

CCNc1nc(NC(C)C)nc(OC)n1
active: [8] 25.2 µM | [9] 25.2 µM
not listed: [4] | [7]
inactive: all other assays above

Nc1cc(Cl)ccc1O
active: [8] 21.7 µM | [5] 30.7 µM | [9] 30.7 µM
inactive: [1] | [2] | [3] | [6]

CCC1(c2ccccc2)C(=O)N=C(O)NC1=O (configuration not stated)
active: [5] 61.6 µM
not listed: [8]
inactive: all other assays above

c1cc2c(c(N3CCNCC3)c1)OCCO2
not listed: [4] | [7]
inactive: all other assays above

COC(=O)c1c(C(F)F)nc(C(F)(F)F)c(C2=NCCS2)c1CC(C)C
active: [8] 5.03 µM | [5] 35.6 µM | [9] 0.356 µM | [7] 2 µM
not listed: [4]
inactive: all other assays above

COc1cc(OC)nc(Oc2cccc(Oc3nc(OC)cc(OC)n3)c2C(=O)O)n1
not listed: [4]
inactive: all other assays above

ClCCOCOCCCl
not listed: [8]
inactive: all other assays above

CNC(=O)N(C)c1nc2ccccc2s1
inactive: [1] | [2] | [3] | [6]
active: [8] 39.9 µM | [5] 39.9 µM | [9] 2.52 µM

COC(=O)C(c1ccccc1)C1CCCCN1 (configuration not stated)
active: [4] 22.5 µM
not listed: [5] | [8]
inactive: all other assays above

CCOP(=S)(OCC)SCSP(=S)(OCC)OCC
active: [1] 63.3 µM | [2] 35.6 µM | [3] 17.8 µM | [8] 0.399 µM | [5] 0.796 µM | [9] 15.9 µM | [7] 1.26 µM
inactive: [6]

CS(=O)(=O)c1cc(C(F)(F)F)ccc1C(=O)c1cnoc1C1CC1
active: [8] 56.4 µM | [5] 1.59 µM | [9] 35.6 µM
not listed: [4]
inactive: all other assays above

CCCCc1c(C)nc(NCC)[nH]c1=O
active: [8] 79.6 µM | [9] 17.8 µM
not listed: [4] | [7]
inactive: all other assays above

C[C@H]1CCC[C@H](O)CCCCCc2cc(O)cc(O)c2C(=O)O1
active: [8] 22.6 µM | [5] 31.9 µM | [9] 35.8 µM
inactive: [1] | [2] | [3]

CN1CCC(O)(c2ccc(F)cc2)C(C(=O)c2ccc(F)cc2)C1 (configuration not stated)
not listed: [4] | [6] | [7]
inactive: all other assays above

CC(C(O)c1ccccc1)N(C)C/C=C/c1ccccc1 (configuration not stated)
inactive: [1] | [2] | [3] | [7]
active: [4] 0.0871 µM | [6] 10.7 µM

CC1(C)C(=O)NC(=O)NC1=O
active: [9] 35.6 µM
not listed: [8]
inactive: all other assays above

ClCC(Cl)(Cl)Cl
not listed: [4]
inactive: all other assays above

CC(Oc1ccc(Oc2ncc(C(F)(F)F)cc2Cl)cc1)C(=O)O (configuration not stated)
active: [4] 71 µM | [5] 35.6 µM | [9] 39.9 µM
not listed: [8]
inactive: all other assays above

CCCSC(=O)N(CCC)CCC
not listed: [4]
inactive: all other assays above

COc1cc(OC)nc(NC(=O)NS(=O)(=O)c2ncccc2C(=O)N(C)C)n1
not listed: [4] | [9]
inactive: all other assays above

Cc1cc(C)c(C(=O)P(=O)(C(=O)c2c(C)cc(C)cc2C)c2ccccc2)c(C)c1
active: [8] 35.6 µM | [5] 35.6 µM | [9] 71 µM | [7] 25.2 µM
inactive: [1] | [2] | [3] | [6]

CCS(=O)(=O)C(C)(C)S(=O)(=O)CC
not listed: [4]
inactive: all other assays above

COC(=O)C1=CCCN(C)C1
not listed: [4]
inactive: all other assays above

OCCBr
not listed: [4] | [9]
inactive: all other assays above

Nc1ccccc1Cl
not listed: [4] | [9]
inactive: all other assays above

CN(C)CCc1ccc(O)cc1
not listed: [4]
inactive: all other assays above

OC(c1ccc(F)cc1)(c1cncnc1)c1ccccc1Cl (configuration not stated)
active: [8] 3.99 µM | [5] 20 µM | [7] 0.356 µM
inactive: [1] | [2] | [3] | [6]

CC(C(=O)c1ccccc1)N(C)C (configuration not stated)
active: [8] 4.9 µM
inactive: [1] | [2] | [3] | [9] | [6]

CCCCOP(=O)(O)OCCCC
inactive: [1] | [2] | [3] | [9] | [6]
active: [8] 56.4 µM

CCCCOC(=O)[C@@H](C)Oc1ccc(Oc2ccc(C#N)cc2F)cc1
active: [8] 19.9 µM | [5] 7.92 µM | [9] 31.5 µM | [6] 4.34 µM
inactive: [1] | [2] | [3] | [7]

CC(=O)Nc1cc([As](=O)(O)O)ccc1O
not listed: [4]
inactive: all other assays above

CC1CN1P(=O)(N1CC1C)N1CC1C (configuration not stated)
not listed: [4]
inactive: all other assays above

CCC(=O)C(CCN(C)C)(c1ccccc1)c1ccccc1
inactive: [1] | [2] | [3] | [9]
active: [8] 11 µM

COc1cccc2c1cc([N+](=O)[O-])c1c(C(=O)O)cc3c(c12)OCO3
active: [8] 79.6 µM | [5] 28.3 µM | [9] 39.9 µM | [7] 22.4 µM
inactive: [1] | [2] | [3] | [6]

COP(=S)(OC)Oc1ccc(S(N)(=O)=O)cc1
inactive: [1] | [2] | [3] | [6]
active: [8] 1.38 µM | [5] 3.47 µM

CCCSP(=O)(OCC)Oc1ccc(Br)cc1Cl (configuration not stated)
inactive: [7]
active: [1] 3.87 µM | [2] 0.866 µM | [3] 2.74 µM | [8] 3.45 µM | [5] 10.9 µM | [9] 4.34 µM

N#CC(O)c1ccccc1 (configuration not stated)
not listed: [4] | [9]
inactive: all other assays above

CCC(Cl)[N+](=O)[O-] (configuration not stated)
not listed: [4] | [9]
inactive: all other assays above
